JMJD2A Tudor inh – JMJD2A Tudor domain (human) inhibition. hit rate 4.4% among 390,000. AlphaScreen JMJD2A-Tudor / H3K4me3 peptide binding. Potency, µM (highest dose often 114 µM), actives largely listed as inhibitors; also: nearly all actives have a fitted effect of over 50% in size
PI5P4Ka inh – blocks human PI5P4K alpha kinase activity. P48426. AID 652105. hit rate 1.2% among 330,000. PI5P4Kalpha enzyme, ADP-Glo luminescence, 60 min; hits give low values. max response, %; active = max response of -50% or lower; inconclusive = between -30% and -50%; inactive = -30% or higher; also: value at the top dose of about 77 µM
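qHTS, 1536-well: enzyme/substrate mix, compound by pin tool, 5 microM ATP final; RT 60 min; ADP-Glo reagents 1 (45 min) then 2 (30 min); luminescence.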
BAZ2B block – BAZ2B (human) inhibition; Q9UIF8; hit rate 4.4% among 360,000; AlphaScreen BAZ2B-H3K14Ac peptide displacement; AID 504333; Potency, µM (highest dose often 114 µM), actives largely listed as inhibitors; also: nearly all actives have a fitted effect of over 60% in size
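Complex of BAZ2B and biotin-H3K14Ac (50 nM apiece) forms over 30 min at RT, then faces library compounds up to 110 uM for another 30 min; AlphaScreen beads added, 20 min dark incubation, luminescence read.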
KDM4E inh – inhibitors of human JMJD2E histone demethylase; JMJD2E catalytic domain, FDH-coupled NADH fluorescence (FDH is formaldehyde dehydrogenase); Potency, µM (doses to about 57.1 µM), usual class: inhibitors; AID 2147; B2RXH2; hit rate 1.6% among 230,000; active = well fitted inhibition curve with a large enough effect, not every such curve was filed as active; inconclusive = small, poorly fitted or top-dose-only effect, or another doubt; inactive = no such curve, though single readings can be large or run the other way; also: nearly all actives have a fitted effect of over 50% in size
HP1b chromo inh – inhibitors of HP1-beta chromodomain binding to methylated histone tails; Potency, µM (top dose mostly 114 µM), most hits filed as inhibitors; AID 540317; AlphaScreen HP1-beta / biotin-H3K9me3 peptide binding; P83916; hit rate 0.56% among 390,000; also: nearly all actives have a fitted effect of over 70% in size
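HP1-beta protein (50 nM final) preincubated 30 min at room temperature with biotinylated H3(1-18)K9me3 peptide (50 nM) in PBS pH 7.4, 0.01% Tween-20, then compound added for 30 min. AlphaScreen streptavidin donor/nickel chelate acceptor beads (10 ug/mL final), 30 min dark, luminescence read.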
L3MBTL1 block – inhibitors of human L3MBTL1; hit rate 0.66% among 230,000; Potency, µM (doses to about 57.1 µM), usual class: inhibitors; Q9Y468; AlphaScreen L3MBTL1–H3K9me1 peptide binding; also: nearly all actives have a fitted effect of over 60% in size
Target sequence (Q9Y468 whole entry, looked up): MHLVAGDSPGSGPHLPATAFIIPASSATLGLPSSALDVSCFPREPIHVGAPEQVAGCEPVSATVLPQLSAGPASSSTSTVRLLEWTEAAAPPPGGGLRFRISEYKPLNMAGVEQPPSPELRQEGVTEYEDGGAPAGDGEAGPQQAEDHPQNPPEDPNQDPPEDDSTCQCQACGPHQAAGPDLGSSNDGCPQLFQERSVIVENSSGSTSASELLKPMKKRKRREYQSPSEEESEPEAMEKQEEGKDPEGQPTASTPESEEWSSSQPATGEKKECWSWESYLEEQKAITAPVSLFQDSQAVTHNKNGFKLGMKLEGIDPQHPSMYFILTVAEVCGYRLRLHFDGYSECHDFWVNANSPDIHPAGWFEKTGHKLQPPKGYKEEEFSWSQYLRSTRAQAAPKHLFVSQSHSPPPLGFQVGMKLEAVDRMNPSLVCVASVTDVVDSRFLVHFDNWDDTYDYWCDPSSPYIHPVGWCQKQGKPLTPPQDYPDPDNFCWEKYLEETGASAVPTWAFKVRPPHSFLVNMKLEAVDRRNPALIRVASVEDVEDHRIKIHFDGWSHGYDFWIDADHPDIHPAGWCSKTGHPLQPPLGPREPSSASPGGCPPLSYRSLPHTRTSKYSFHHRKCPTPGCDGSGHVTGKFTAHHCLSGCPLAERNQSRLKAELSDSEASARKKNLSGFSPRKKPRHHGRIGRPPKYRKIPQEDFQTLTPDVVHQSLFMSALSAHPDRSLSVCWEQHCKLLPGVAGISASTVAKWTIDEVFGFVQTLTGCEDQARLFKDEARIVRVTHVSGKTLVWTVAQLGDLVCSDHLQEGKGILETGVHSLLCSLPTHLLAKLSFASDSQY
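Read-out is AlphaScreen signal from streptavidin donor and nickel chelate acceptor beads (10 ug/mL final each) bridging L3MBTL1 (50 nM) and biotinylated K9-monomethylated H3(1-15) peptide (75 nM), after 30 min compound exposure at room temperature.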
A number is an active result; - = inactive; ? = inconclusive; . = no result given; [ ] = another dose, or the depositor's remark. Only some compounds are listed: those with a hit (about 5.7% of all), similar ones and a draw of the others. Unless noted, calls follow the shape of the dose curve; as a rule, active = well fitted inhibition curve with a large enough effect; inconclusive = small, poorly fitted or top-dose-only effect; inactive = no such curve, though single readings can be large or run the other way.

SMILES	JMJD2A Tudor inh	PI5P4Ka inh	BAZ2B block	KDM4E inh	HP1b chromo inh	L3MBTL1 block
C#CCOCCOCCOCCNc1nc(N2CCN(C(=O)Cn3cc(CCO)nn3)CC2)nc(N2CCN(C(=O)[C@H](CCCCN)n3cc(CC(C)O)nn3)CC2)n1 (some centres not stated)	89µM	-	.	.	-	.
COc1ccc2c(c1)c(=O)oc1cc(OCC(=O)N3CCc4ccccc4C3)ccc12	56µM	.	40µM	?	-	.
C#CCOCCOCCOCCNc1nc(N2CCN(C(=O)C([C@@H](C)CC)n3cc(C(N)CC(C)C)nn3)CC2)nc(N2CCN(C(=O)[C@H](CCC(=O)O)n3cc(C(N)CC(C)C)nn3)CC2)n1 (some centres not stated)	79.4µM	-	79.4µM	-	-	-
COc1ccc(C(C(=O)NC(C)(C)C)n2c(=O)c(-c3ccco3)nc3ccccc32)cc1 (configuration not stated)	.	-	.	.	.	.
O=C(NN=Cc1ccc(O)cc1)c1ccccc1NS(=O)(=O)c1cccs1	-	-	.	.	-	-
Cc1cc(C)c2c(-n3cccc3)c(C(=O)NNS(=O)(=O)c3ccc(Br)cc3)sc2n1	56µM	-	?	-	-	-
Cc1ccc(NC(=O)CCCC2CCCCC2)c(O)c1	-	-	-	.	-	.
COc1cc(C2/C(=C(\O)c3ccc4c(c3)OCCO4)C(=O)C(=O)N2Cc2ccco2)ccc1O (configuration not stated)	-	-	-	.	-	.
OCC[C@@H]1C[C@@H](O)[C@H](O)[C@]2(CCc3ccccc3O2)O1	-	-	-	.	-	-
O=S(=O)(c1cccc(-c2n[nH]c(=S)o2)c1)N1CCOCC1	?	-73	-	-	-	-
CCOc1ccc2c(c1)C(NC(C)=O)C(=O)N2CCN1CCOCC1 (configuration not stated)	14µM	-	10µM	.	-	.
COc1ccc(N2CCN(Cc3cc(=O)oc4cc5c(cc34)CCCC5)CC2)cc1	-	-	-	-	-	-
COc1cc(/C=N/NS(=O)(=O)c2ccc(C)c([N+](=O)[O-])c2)ccc1O	-	-	.	-	-	-
Cc1ccc(SCC(=O)NC2CCCCCC2)cc1	-	-	-	.	-	.
CN(C)c1ccc(/C=N/N2C(=S)SC(C)(C)C2N(O)C(=O)Nc2ccc([N+](=O)[O-])cc2)cc1 (configuration not stated)	56µM	-	?	-	?	-
COc1ccc(OC)c(NS(=O)(=O)c2ccc(-c3cc(C)no3)s2)c1	-	.	?	.	-	.
CO[C@]12CC(COC(=O)c3cncc(Br)c3)CN(C)[C@@H]1Cc1cn(C)c3cccc2c13 (some centres not stated)	.	.	.	-	.	.
Cc1ccc(C)c(NC(=O)c2ncn[nH]2)c1	-	.	?	-	-	-
Cc1ccc(-n2c(C)cc(C(=S)N3CCOCC3)c2C)cc1C	45µM	.	50µM	-	?	-
COc1cccc(N=c2oc3ccccc3cc2-c2nc3ccccc3[nH]2)c1	32µM	-	-	-	-	-
C/C(=N\OCC(=O)OC(C)C(=O)Nc1ccc(C(N)=O)cc1)c1ccc2c(c1)OCO2 (configuration not stated)	-	-	-	.	-	.
O=C1N=C(N2CCOCC2)S/C1=C/c1cccs1	-	.	-	-	-	-
CC[N+](CC)(CC)CCCCOc1ccc2c(c1)C(=O)c1cc(OCCCC[N+](CC)(CC)CC)ccc1-2	35µM	-	-	-	-	-
CC(=O)N(CC(=O)Nc1nn(-c2ccccc2)nc1C(N)=O)Cc1ccccc1	-	.	-	?	-	-
c1nc(NCCc2cnc[nH]2)c2ccc(-c3ccc4c(c3)OCO4)cc2n1	79.4µM	.	.	.	.	.
SMILES	JMJD2A Tudor inh	PI5P4Ka inh	BAZ2B block	KDM4E inh	HP1b chromo inh	L3MBTL1 block
Cc1ccccc1-c1nnnn1C1CCS(=O)(=O)C1 (configuration not stated)	-	-	-	-	-	-
Oc1c(Br)cc(Br)c2cccnc12	39.8µM	-	.	20µM	-	.
CN1CCN(C(=O)c2ccc(C(F)(F)F)cc2)CC1	-	-	?	-	-	-[11.4 µM]
O=C(NCC(c1cccnc1)N1CCOCC1)C(=O)Nc1ccc(Cl)cc1 (configuration not stated)	-	.	-	.	-	.
Cc1cccc(N2CCN(C(=O)CCS(=O)(=O)c3ccc(Br)cc3)CC2C)c1 (configuration not stated)	?	-	32µM	-	28µM	.
Cc1nc2nc(NC(=O)c3cccc(Cl)c3)[nH]n2c(=O)c1Cc1ccccc1	-	.	-	.	-	.
CCOC(=O)N1CCC(N2C(=O)c3ccccc3C2Nc2cc(Cl)c(OC)cc2OC)CC1 (configuration not stated)	?	-	45µM	-	-	-
COc1cccc(NC(=O)CN2C(=O)NC(c3ccccc3)(c3ccccc3)C2=O)c1	?	-	-	.	?	.
Cc1ccc(NC(=O)CN2CCN(S(=O)(=O)c3ccc(C(C)C)cc3)CC2)cc1F	-	.	-	.	-	.
CC(NC(=O)CN(c1ccc(Cl)cc1)S(C)(=O)=O)c1ccccc1 (configuration not stated)	-	-	-	.	-	-
O=C(c1cnn2c(C(F)F)cc(C3CC3)nc12)N1CCCC1	-	.	-	-	-	.
CCCCC(=O)Nc1nc(C)c(-c2csc(Nc3cc(OC)ccc3OC)n2)s1	?	-	?	?	?	-
CCN(C(=O)Cn1c(=O)n(Cc2ccccc2)c(=O)c2c1c1cc(OC)ccc1n2C)c1ccccc1	-	.	-	.	-	.
Cc1ccc(C2=Nc3ccccc3SC(c3cccc([N+](=O)[O-])c3)C2)cc1 (configuration not stated)	?	-	22µM	?	-	-
Cc1c(Cc2ccccc2)c(=O)oc2c(O)c(O)ccc12	44.7µM	-	39.8µM	3.16µM	?	-
COc1ccc(-c2csc(Nc3ccccc3)[n+]2Cc2ccccc2)cc1	-	-	.	-	?	-
CC(=O)c1cccc(NC(=O)NCCc2c[nH]c3ccccc23)c1	-	-	-	-	-	.
O=c1cc(O)c2ccc(O)cc2o1	-	-50.4	-	?	-	-
O=C(NC1CCCC1)C1c2ccccc2OCC(=O)N1Cc1cccnc1 (configuration not stated)	.	-	.	.	.	.
CCN(c1ccccc1)S(=O)(=O)c1ccc(NC(=O)c2cc(=O)c3cc(C)ccc3o2)cc1	-	.	-	.	-	.
C/C=C(/C)C(=O)Nc1cccc(C2=NOC3(C2)C[C@@H](C(N)=O)N(C(=O)CC(c2ccccc2)c2ccccc2)C3)c1 (some centres not stated)	-	-	-	-	-	.
C(=C\c1sc(Nc2ccccc2)n[n+]1-c1ccccc1)/c1ccccc1	56µM	-	.	.	?	.
Cc1csc2nc(COc3ccc(NC(=O)COc4ccc(F)cc4)cc3)cc(=O)n12	-	.	-	.	-	.
C/C(=N/NS(=O)(=O)c1cccc([N+](=O)[O-])c1)c1c[nH]c2ccccc12	-	-	50.1µM	.	-	.
Cc1ccnc(N2C(=O)c3ccccc3C2O)c1 (configuration not stated)	-	-58	-	-	-	.
Cc1ccsc1C1NC(=O)c2ccccc2N1 (configuration not stated)	-	-	-	28µM	-	-
O=C(N=Nc1c(O)[nH]c2ccc([N+](=O)[O-])cc12)c1ccccc1Cl	?	-	56µM	-	-	-

Assay outcomes as filed in PubChem.
